In the library only some 10% were active in any assay of this set; here they are far more common.
INS promoter inh – inhibitors of insulin promoter-driven GFP, primary screen, imaging, TRM-6 cells (human fetal islet line), eGFP reporter, cell count | inhibition, % at 2 µM | reporter expression induced with tamoxifen | AID 1273, 2008 | 0.9% of 130,000 active;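 active = inhibition above the mean plus 3 SD, with well images judged a real hit on visual review, cut at about 60% in these data, passing the limit was not always enough; inconclusive = inhibition over the cutoff but images rejected on review; inactive = inhibition not above the cutoff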
L major viab – Leishmania major promastigote growth inhibition, primary screen | Leishmania major promastigotes, resazurin fluorescence viability | inhibition, % at 10 µM | 9% of 200,000 active | AID 1063, 2008; in the data active = inhibition above about 50%;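 note: promastigotes grown with compound for 44 hours at 28 °C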
PTEN del growth – growth suppression of PTEN-null HCT116, primary screen, cell-based, CellTiter-Glo. viability, % at 10 µM. 1.2% of 140,000 active. HCT116 PTEN-null viability, 60 h; active compounds read low;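 active = viability at or below a set limit, 4 SD under the median of all tested compounds, cut at about 3.7% in these data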;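 note: PTEN knockout HCT116 line with beta catenin targeted HCT116 as companion control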
p97 ATPase inh – inhibitors of human p97 ATPase, primary screen, biochemical | 0.42% of 220,000 active | inhibition, % at 8 µM | Transitional endoplasmic reticulum ATPase (Homo sapiens), P55072 | recombinant p97 ATPase, Kinase-Glo ATP luminescence, 3 h | AID 1481, 2009; in the data active = inhibition above about 15%
Target sequence (P55072 whole entry, looked up): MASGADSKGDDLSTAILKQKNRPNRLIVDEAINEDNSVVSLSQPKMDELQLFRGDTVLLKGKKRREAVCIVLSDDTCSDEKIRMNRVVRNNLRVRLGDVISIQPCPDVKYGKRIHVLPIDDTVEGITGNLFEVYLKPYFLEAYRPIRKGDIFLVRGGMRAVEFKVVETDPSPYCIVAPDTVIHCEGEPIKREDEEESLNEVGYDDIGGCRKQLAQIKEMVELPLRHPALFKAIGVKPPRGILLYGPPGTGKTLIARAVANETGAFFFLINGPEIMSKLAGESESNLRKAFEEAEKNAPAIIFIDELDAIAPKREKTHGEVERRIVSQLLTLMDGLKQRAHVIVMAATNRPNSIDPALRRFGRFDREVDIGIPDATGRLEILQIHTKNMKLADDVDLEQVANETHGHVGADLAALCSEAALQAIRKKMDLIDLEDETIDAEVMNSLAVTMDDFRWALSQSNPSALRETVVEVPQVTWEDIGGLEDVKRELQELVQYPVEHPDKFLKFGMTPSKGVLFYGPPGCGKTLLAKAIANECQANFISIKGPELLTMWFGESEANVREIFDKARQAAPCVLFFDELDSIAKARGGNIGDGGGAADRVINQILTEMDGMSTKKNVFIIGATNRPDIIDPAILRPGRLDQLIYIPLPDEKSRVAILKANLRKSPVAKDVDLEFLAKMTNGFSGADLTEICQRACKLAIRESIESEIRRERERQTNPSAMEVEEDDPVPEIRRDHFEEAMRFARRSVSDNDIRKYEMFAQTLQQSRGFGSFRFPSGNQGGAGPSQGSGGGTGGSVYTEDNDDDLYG
ROMK primary – ROMK potassium channel modulators, primary screen, cell-based, thallium flux, MLSMR library; ATP-sensitive inward rectifier potassium channel 1 (Homo sapiens), P48048; B-score at 10 µM; AID 1918, 2009; 2% of 130,000 active; Tet-inducible ROMK, thallium flux fluorescence; actives lie on both sides;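 active = signal ratio slope over the read window, or its plate-corrected B-score, at least 3 SD from the plate mean, either direction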;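 note: B-score of the F/F0 ratio slope over 7 to 12 s after thallium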
bCat KO growth – primary screen for growth suppressors in beta-catenin knockout HCT116 cells (colon tumor, human); HCT116 beta-catenin knockout viability, CellTiter-Glo, 60 h; active compounds read low; viability, % at 10 µM; 1.5% of 140,000 active; AID 818, 2007;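 active = viability at or under a set limit, the compound median less 4 SD, cut at about 6% in these data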
L major 1uM – Leishmania major promastigote growth inhibition, confirmation, 1 µM repeat of primary hits; 13% of 1,100 active; inhibition, % at 1 µM; shares compounds with L major viab; L. major promastigote growth, resazurin fluorescence, 48 h; AID 1258, 2008;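 active = inhibition above about 50% in both repeat tests, limit read from the data; inconclusive = one repeat under the set limit, the other over it; inactive = both repeats under the set limit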
p97 confirm – p97 ATPase inhibitors, retest, confirmation, biochemical; shares compounds with p97 ATPase inh; recombinant p97 ATPase, Kinase-Glo ATP luminescence; inhibition, % at 8 µM; 44% of 760 active;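 active = percent inhibition of p97 ATPase above a set limit, the primary screen's mean plus 3 SD, cut at about 15% in these data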
ROMK hit retest – ROMK channel modulator hit retest, confirmation, cell-based, thallium flux, duplicate, resupplied hits | shares compounds with ROMK primary | fluorescence ratio; active compounds read low | normalized thallium flux (F/F0 slope) at 10 µM | 54% of 3,000 active;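 active = Flux at 10 µM at least 3 SD below or above vehicle control mean in one or both replicates; inconclusive = no clear call, values can overlap the other calls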
Of the large screens only hits and unclear results are named; the others gave an inactive call (follow-up assays come after a bar, where shown).

CCCCNC(=O)C1CCN(S(=O)(=O)N2CCCCCC2)CC1	none
O=S(=O)(CCSc1nc2ccccc2s1)c1nc2ccccc2s1	L major viab 100, PTEN del growth 3.3, p97 ATPase inh 23, bCat KO growth 3.9 | L major 1uM 54 | p97 confirm 17
O=C(Nc1ccccc1-c1nc2ccccc2s1)c1cccnc1	L major viab 95 | L major 1uM inactive
CC1CCN(C(=O)CSc2nc3ccccc3[nH]2)CC1	none (no result: INS promoter inh)
CC12COC3(P(=O)(c4ccccc4)c4ccccc4)CC1CCC23CP(=O)(c1ccccc1)c1ccccc1 (centres undefined)	L major viab 62, ROMK primary -2.9 (no result: INS promoter inh, PTEN del growth, bCat KO growth) | L major 1uM inactive | ROMK hit retest 0.051
COc1ccc(NC(=O)c2cccc(Oc3ccc([N+](=O)[O-])cc3Cl)c2)cc1	none
CCOc1ccc2nc(NCCCNC(=O)c3cc(OC)c(OC)c(OC)c3)c(C#N)cc2c1	none (no result: INS promoter inh, L major viab, PTEN del growth, ROMK primary, bCat KO growth) | ROMK hit retest inactive
CCOC(=O)c1ccc(N=c2sc(C(=O)OC)cc(=O)n2Cc2ccco2)cc1	L major viab 100, PTEN del growth 2.2, bCat KO growth 2.2 (no result: INS promoter inh, ROMK primary) | L major 1uM inactive
Cc1c(Cl)cn2c(=O)cc(CN3CCN(c4ccc(F)cc4)CC3)nc2c1Cl	none (no result: INS promoter inh, PTEN del growth, bCat KO growth)
Cc1c(-n2cc(C(=O)c3cc(Cl)ccc3O)cc(C#N)c2=O)c(=O)n(-c2ccccc2)n1C	none (no result: ROMK primary)
O=C(/C=C/c1ccccc1[N+](=O)[O-])c1ccccc1Br	L major viab 100, ROMK primary -6.1 (no result: PTEN del growth, bCat KO growth) | L major 1uM inactive | ROMK hit retest 0.049
CCN(CC)C(=O)c1sc(NC(=O)Cc2ccccc2)c(C#N)c1C	none (no result: ROMK primary)
Cc1nn2c3ccccc3nc2n(Cc2ccccc2)c1=O	none (no result: PTEN del growth, ROMK primary, bCat KO growth)
CCNc1nnc(CCn2nc(C)c(Br)c2C)s1	none (no result: INS promoter inh, PTEN del growth, bCat KO growth)
O=C(Nc1ccccc1)c1ccccc1O	none (no result: ROMK primary)
CCOC(=O)C(C#N)c1ccccn1 (centres undefined)	none (no result: ROMK primary)
CC(C)Nc1ccc(Cl)cc1[N+](=O)[O-]	none (no result: INS promoter inh, L major viab, PTEN del growth, bCat KO growth)
O=C(O)CCC(=O)Nc1ccc(N2CCCCCC2)cc1	L major viab 97, ROMK primary 5.1 | L major 1uM 94 | ROMK hit retest inactive
c1ccc(-c2nc3nonc3nc2-c2ccccc2)cc1	L major viab 84, PTEN del growth 2.4, ROMK primary -4.2, bCat KO growth 2.3 (no result: INS promoter inh) | L major 1uM inactive | ROMK hit retest 0.063
C=CCNCCOc1cccc(Br)c1	none
Cc1cc(C)c(S(=O)(=O)c2c(C)cccc2C)c(OCC(C)C)n1	L major viab 96 (no result: INS promoter inh, ROMK primary) | L major 1uM inconclusive
COc1ccc(/C=C2\SC(N3CCc4ccccc4C3)=NC2=O)cc1OC	none (no result: ROMK primary)
CCOc1ccc(-c2noc(-c3cccnc3)n2)cc1OC	L major viab 71 (no result: INS promoter inh, ROMK primary) | L major 1uM inactive
Cc1ccc(NC(=S)N(CCCN2CCOCC2)Cc2ccccn2)cc1	none
CN(C)CC/C=C1\c2cc(F)ccc2CSc2ccccc21	L major viab 72, ROMK primary -3.2 | L major 1uM inactive | ROMK hit retest 0.061
CCOC(=O)/C(=C/c1c(C)n(C)c2ccc([N+](=O)[O-])cc12)C(C)=O	L major viab 83, ROMK primary -4.2 | L major 1uM inactive | ROMK hit retest 0.046
Cn1nc(C(F)(F)F)c2cc(NC(=O)OCc3ccc(C(C)(C)C)cc3)sc21	L major viab 97 | L major 1uM inactive
COc1ccccc1NC(=S)NC1CCC(CC2CCC(NC(=S)Nc3ccccc3OC)CC2)CC1 (centres undefined)	none (no result: INS promoter inh, ROMK primary)
CCN=c1scc(-c2ccc3c(c2)NC(=O)CO3)n1N=C1CCCC1	none (no result: ROMK primary) | ROMK hit retest inactive
CC(C)(C)NC(=O)COC(=O)c1ccccc1Nc1ccc(SC(F)F)cc1	none (no result: INS promoter inh, ROMK primary)
CC(C)N(NC(=O)c1cccc2ccccc12)C(C)C	none (no result: PTEN del growth, bCat KO growth)
O=C(CCC1CCCC1)N1CCN(C(=O)C2CC2)CC1	none (no result: ROMK primary)
CCCCCCCCCCCCCCCCn1cc[n+](C)c1	L major viab 101 (no result: PTEN del growth, bCat KO growth) | L major 1uM 99 | ROMK hit retest 0.065
Cc1cc([N+](=O)[O-])nn1Cc1ccc(C(=O)N/N=C/c2ccc(F)cc2)cc1	none (no result: INS promoter inh, L major viab, PTEN del growth, ROMK primary, bCat KO growth)
CCOC(=O)c1c(CSC(=N)N)n(-c2ccc(C)cc2)c2cc(Br)c(OC(C)=O)cc12	L major viab 53 (no result: ROMK primary) | L major 1uM inactive | ROMK hit retest 0.045
COc1ccccc1/C=C/CN1CCCC(CO)(Cc2cccc(Cl)c2)C1 (centres undefined)	L major viab 82 (no result: INS promoter inh, PTEN del growth, bCat KO growth) | L major 1uM inactive
Cc1cccc(-n2c3nc(=O)[nH]c(=O)c-3cc3cc([N+](=O)[O-])ccc32)c1	L major viab 95, ROMK primary -2.8 | L major 1uM inactive | ROMK hit retest 0.048
Cc1ccc(C)c(N2CCN(C(=O)c3ccc(CSc4nc5ccncc5[nH]4)cc3)CC2)c1	L major viab 89, ROMK primary -4.2 | L major 1uM inconclusive | ROMK hit retest inactive
Cc1ccc(NC(=O)N2CCCN(Cc3ccc(F)cc3)C2)cc1C	L major viab 94, ROMK primary -4 | L major 1uM 53 | ROMK hit retest 0.056
CC(C)(C)c1ccc(-c2nc(C=O)c3ccccn23)cc1	L major viab 63 (no result: INS promoter inh) | L major 1uM inactive
FC(F)(F)c1nnc2c(Sc3ccccn3)nc3ccccc3n12	L major viab 94, PTEN del growth 2.7, p97 ATPase inh 19, bCat KO growth 2.1 (no result: INS promoter inh) | L major 1uM inactive | p97 confirm inactive
CC1=Nc2ccccc2/C1=C/c1sc(=N)n(-c2nccs2)c1O	L major viab 100, PTEN del growth 2.3, p97 ATPase inh 29, bCat KO growth 3.9 (no result: ROMK primary) | L major 1uM inactive | p97 confirm 36
CC(C)CCn1cnc2c(c1=O)c1nc3ccccc3nc1n2Cc1ccc2c(c1)OCO2	none (no result: INS promoter inh, ROMK primary)
CC(=O)c1c(N2CCN(c3cccc(Cl)c3)CC2)nc(=S)n(-c2ccccc2)c1C	L major viab 91 (no result: ROMK primary) | L major 1uM inactive
Cc1cc(C(C)(C)C)cc(C)c1Cn1c2[n+](c3ccc(C(F)(F)F)cc31)CCCCC2	L major viab 100, ROMK primary -4.9 (no result: INS promoter inh, PTEN del growth, bCat KO growth) | L major 1uM inactive | ROMK hit retest 0.048
COc1ccc(S(=O)(=O)N(C(=O)c2ccncc2)c2ccc(OC(=O)c3ccncc3)cc2)cc1	none (no result: INS promoter inh, PTEN del growth, bCat KO growth)
O=[N+]([O-])c1ccc2c(c1)c(-c1ccccc1)nc1nncn12	L major viab 56, p97 ATPase inh 34 (no result: PTEN del growth, bCat KO growth) | L major 1uM inactive | p97 confirm inactive
